Data: PubChem BioAssay (NCATS)
Results filed as inconclusive are left out. A number with no mark means an inactive call. Active and inactive are the calls of the source. The call rests on the fitted dose curve; in most records, active means well fitted inhibition curve with a large enough effect; inconclusive means small, poorly fitted or top-dose-only effect; inactive means flat fitted curve, though single readings scatter.

What was measured:
Assay in all cases: Cytotoxic Profiling of Annotated Libraries Using Quantitative High-Throughput Screening (AID 1296008); further: nearly all actives have a fitted effect of over 60% in size
Details in all cases: Five cell lines viability, CellTiter-Glo ATP luminescence, 48-72 h; max response: active compounds read low
[1] = tested on: CRL-7250
Summary of the method: (§1)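 Compounds were pin-transferred onto cells and incubated 48 or 72 hr at 37 degree Celsius, 95% humidity. CellTiter-Glo was added, plates sat 10 min at room temperature, then ATP-coupled luminescence was imaged as the viability read-out.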

[2] = tested on: KB-3-1
Summary of the method: as §1

[3] = tested on: NIH3T3
Summary of the method: as §1
On the % scale 0 is the no-effect control and ±100 the full control effect; potency means the concentration at half of the fitted maximal effect.

## C=C(C)C1CC(O)C(C)C12CC(O)C1(C)OC1C2O (stereo not drawn)
[1]
  Potency: 2.59 µM (active)
[2]
  Potency: 3.66 µM (active)
[3]
  max response: -26.2%

## C=C(C(=O)OC[C@H]1O[C@@H](OC(=O)/C=C/c2ccccc2)[C@H](O)[C@@H](O)[C@@H]1O)C(O)CO (stereo partly drawn)
[1]
  max response: -9.26%
[2]
  max response: -8.71%
[3]
  max response: 1.83%

## Cn1cc(-c2ccc3c(c2)CCN3C(=O)Cc2cccc(C(F)(F)F)c2)c2c(N)ncnc21
[1]
  Potency: 16.4 µM (active)
[3]
  max response: -21.2%

## Fc1ccc(N2CCCCC2)c(NC(=S)c2ccncc2)c1
[1]
  max response: 3.95%
[2]
  max response: -9.62%
[3]
  max response: -6.72%

## CC(C)c1ccc(NC(=O)c2cccs2)c(-c2nc3ccccc3[nH]c2=O)c1
[1]
  max response: 4.02%
[3]
  max response: 0.611%

## CCn1c(=O)c(-c2ccc(Cl)cc2Cl)cc2cnc(Nc3ccc(N4CCNCC4)c(F)c3)nc21
[1]
  Potency: 1.16 µM (active)
[3]
  Potency: 1.03 µM (active)

## CC(=O)O[C@H]1[C@H](O)C[C@@]2(C)C(CC[C@]3(C)C2CC=C2C4CC(C)(C)CC[C@]4(C(=O)O)CC[C@]23C)C1(C)C (stereo partly drawn)
[1]
  max response: -14.7%
[2]
  max response: -19.6%
[3]
  max response: -15.2%

## Cc1ccnn1-c1ccc(C(=O)N2CCN(S(=O)(=O)c3ccc(Cl)c(C(F)(F)F)c3)CC2)cc1
[1]
  outcome: inactive
[2]
  max response: -18.8%
[3]
  max response: -5.12%

## CCN(c1cc(-c2ccc(CN3CCOCC3)cc2)cc(C(=O)NCc2c(C)cc(C)[nH]c2=O)c1C)C1CCOCC1
[1]
  max response: -21.9%
[2]
  max response: -1.86%
[3]
  max response: -11.7%

## CC1(NC(=O)c2ccc(C#Cc3cccc(F)c3)cn2)COC1
[1]
  max response: 4.8%
[2]
  max response: -5.29%
[3]
  max response: -3.45%

## Clc1cccc(COc2cncc(N3CCNCC3)n2)c1
[1]
  outcome: inactive
[2]
  max response: -0.792%
[3]
  max response: -5.94%

## COc1ccccc1N1CCN(c2ncnc3n[nH]c(Br)c23)CC1
[1]
  max response: -14.5%
[3]
  outcome: inactive

## CCS(=O)c1nc(-c2cccc(OCc3ccccc3)c2)cc(C(F)(F)F)n1 (stereo not drawn)
[1]
  max response: 1.1%
[3]
  Potency: 18.4 µM (active)

## COc1ccccc1C(=O)Nc1cc2c(cc1N1CCCC1)n(C)c(=O)n2C
[1]
  max response: -29%
[2]
  max response: -11.6%
[3]
  max response: -10.9%

## Cn1ccc(NC(=O)c2cc(Oc3ccc(C(=O)N4CCC4)c(F)c3)c3c(c2)OC(C)(C)C3)n1
[1]
  max response: 3.93%
[2]
  max response: 1.91%
[3]
  max response: 4.11%

## CC1=CC2/C=C(\C)CCC3OC(C)(C)OC3CCC(=O)C23C(=O)NC(CC(C)C)C3C1C (stereo not drawn)
[1]
  max response: 4.29%
[2]
  max response: 3.72%
[3]
  max response: -3.16%
